Shown are actives, neighbours in structure and some others; about 12% of the full set was active somewhere.
Pf growth 96h – P. falciparum growth inhibition at 96 hour, primary screen for plastid delayed-death inhibitors; P. falciparum luciferase reporter growth, 96 h; Potency, µM (top dose mostly 28.7 µM), inactives show at the highest dose activity change, negative = inhibition, actives largely listed as inhibitors; hit rate 6.9% among 320,000; AID 504834; note: % is set by controls: 0 for no effect and ±100 for the full control effect
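Two parasite generations (96 h, 37 C, 5% CO2) of compound exposure in infected erythrocytes (0.05% parasitemia, 2% hematocrit). Luciferase-reporter P. falciparum; decreased luminescence indicates inhibited growth, aimed at apicoplast-acting delayed death.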
Pf growth 48h – inhibits P. falciparum growth in the first generation, 48 h | P. falciparum luciferase growth in erythrocytes, 48 h | Potency, µM (series often up to 28.7 µM), for inactives: top-dose activity change, negative = inhibition, usual class: inhibitors | hit rate 5.9% among 310,000; note: % is set by controls: 0 for no effect and ±100 for the full control effect
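Growth was read as firefly luciferase luminescence after a 48 h, 37 C, 5% CO2 exposure of compounds to reporter-bearing P. falciparum cultures (0.1% parasitemia, 2% hematocrit final) in Albumax-supplemented RPMI 1640.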
AMA1 RON2 block – inhibitors of Plasmodium falciparum AMA1-RON2 interaction. AlphaScreen AMA1-biotinylated RON2 peptide binding. Potency, µM (highest dose often 58.2 µM), for the others: at the highest dose activity change, negative = inhibition, most hits filed as inhibitors. hit rate 0.2% among 360,000;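 note: 0% = vehicle wells and -100% = peptide control; nearly all actives have a fitted effect of over 45% in size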
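AMA1 (3D7) with his tag at 25 nM final met compounds first, then biotinylated RON2 peptide at 25 nM; detection used donor plus acceptor beads, 10 µg/mL apiece, read by AlphaScreen after 30 min at room temperature.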
NS1 function inh – inhibitors of influenza NS1 protein function; Potency, µM (highest dose often 46.1 µM), for inactives: at the highest dose activity, positive = more growth; hit rate 0.4% among 270,000; AID 2326; calls by dose curve; note: actives are rising curves; nearly all actives have a fitted effect of over 50% in size
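Compounds were scored for reversing the slow growth caused by influenza A NS1 in S. cerevisiae, measured by optical density at 600 nm. Assay medium contained 2% galactose at pH 6.0; NS1-free yeast of the same strain were the positive control.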
HCV inhibitor – HCV inhibition | hit rate 3.4% among 340,000 | Huh7.5.1 HCVcc-Cre infection, luciferase reporter, 44 h | Potency, µM (doses to about 41.8 µM), without a hit: at the top dose activity change, negative = inhibition, usual class: inhibitors; note: % is set by controls: 0 for no effect and ±100 for the full control effect
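Infectious HCVcc-Cre (~0.5 moi) was added to cells just after compound, with cells seeded 4 h earlier at 1,000 per well. Luciferase activity after 44 h culture reported infection; substrate was incubated 15 min at room temperature before reading.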
SARS PLpro yeast – SARS-CoV PLP inhibition in yeast | AID 485353 | hit rate 0.19% among 330,000 | S. cerevisiae expressing SARS-CoV PLpro, growth rescue | Potency, µM (highest dose often 32.9 µM), inactives show at the top dose activity, positive = growth rescue, hits mostly activators; calls by dose curve; note: 0% is about no effect; nearly all actives have a fitted effect of over 55% in size
The depositor's hits bear a star; ? = inconclusive; . = no result given; [ ] = another dose, or the depositor's remark. Unless noted, calls come from the whole dose curve; as a rule, active = well fitted curve in the direction sought with a large enough effect; inconclusive = small, poorly fitted or top-dose-only effect, or another doubt; inactive = no such curve, though single readings can be large; an effect the other way counts as inactive or inconclusive. Potency is the fitted concentration of half-maximal effect.

SMILES	Pf growth 96h	Pf growth 48h	AMA1 RON2 block	NS1 function inh	HCV inhibitor	SARS PLpro yeast
COc1ccc(C)cc1NC(=O)c1cc(S(=O)(=O)N2CCCCC2)ccc1N1CCOCC1	?	11.7µM*	0.2%	.	?	-5.4%
O=C(Cc1cccc(NC(=O)C2CCCN(C(=O)CCc3ccccc3)C2)c1)Nc1ccc(C(=O)N2CCOCC2)cc1 (centres undefined)	.	.	-2.9%	.	-6.0%[8.37 µM]	.
Cn1c2ccccc2c(=O)c2ccc(NCCc3cccs3)cc21	.	.	8.3%	.	11.2µM*	3.0%
COc1ccc2[nH]c(C(=O)NCc3ccccc3)c(C)c2c1	18.8%	27.5%	?	-3.1%	-28.2%	-0.6%
Cc1cccc(OCc2nc(-c3nonc3N)no2)c1C	?	63.0%	36.4%	-5.8%	-9.0%	-8.9%
Cc1ccc(CNC(=O)CN2C(=O)C3(OCCCO3)c3ccccc32)cc1	10.4µM*	-4.2%	-2.8%	-0.4%	-15.4%	0.3%
Cc1c(C(=O)N/N=C/c2ccc(N(C)C)cc2)[nH]c2ccc(Cl)cc12	1.85µM*	19.9%	12.4%	-1.9%	?	14.1%
NC1=NS(=O)(=O)NC1c1ccc(F)cc1 (centres undefined)	-66.6%	22.7%	-8.1%	.	7.3%	2.0%
C=C(C)c1cccc(C(C)(C)NC(=O)NCC2CCCO2)c1 (centres undefined)	95.8%	7.38µM*	7.7%	5.4%	-1.9%	-2.2%
CN(CCCC(=O)Nc1ccncc1)S(=O)(=O)c1ccc(Cl)cc1	245.1%	?	-10.2%	-10.5%	10µM*	2.7%
COC(=O)c1c(NC(=O)c2ccco2)sc2c1CCN(C(C)C)C2	?	-0.9%	16.4%	-1.0%	-23.0%	-1.7%
COc1cc(OC)c(OC)cc1CN(C)CC1CCCN(CCc2ccccc2F)C1 (centres undefined)	0.0%	?	0.0%	-2.4%	14.1µM*	4.7%
O=C1CCc2cc(S(=O)(=O)N3CCCCC3)cc3c2N1CC3	?	?	-7.5%	.	-6.8%	0.7%
CCC(C(=O)NCC1CCCO1)n1nc(C)c2sc3ccccc3c2c1=O (centres undefined)	?	-9.1%	5.7%	-2.1%	-24.8%	2.4%
CC[n+]1c(C)sc2cc(C)ccc21	?	?	-12.4%	2.2%	-2.7%	0.4%
c1ccc2c(c1)[nH]c1c3ccccc3sc21	101.2%	67.3%	-5.8%	-1.4%	11.2µM*	-0.8%
Cc1nc(CCNS(=O)(=O)c2cccnc2)cs1	18.2%	8.5%	-0.9%	-0.1%	?	-0.1%
CNc1nc(C23CC4CC(CC(C4)C2)C3)cs1	32.9%	?	-21.5%	.	-5.5%	5.4%
COc1ccc(C(NC(=O)CN2CCCCCC2)c2ccc(OC)cc2)cc1	?	?	-4.9%	14.1%	-9.5%	-0.9%
CC(C)C[C@@]12C(=O)N(c3cccc(F)c3)C(=O)N1[C@H](c1ccc(Cl)cc1)[C@@H]1C(=O)N(C3CCCCC3)C(=O)[C@@H]12	4.65µM*	2.94µM*	-3.3%	.	2.0%	4.1%
CCN1C(=O)N/C(=C/c2cc(C)n(Cc3ccccc3)c2C)C1=O	?	?	-8.1%	22.3%	10µM*	-10.3%
CC(Nc1c([N+](=O)[O-])c(=O)oc2ccccc12)C(Cl)c1ccccc1 (centres undefined)	20.2%	-7.4%	-9.8%	-8.3%	-13.7%	-11.2%
CCOC(=O)CCn1c(=S)n(CCC(=O)OCC)c2ccccc21	42.5%	3.7µM*	9.3%	-58.5%	0.2%	4.1%
COCCCN=Cc1c(C)[nH]n(-c2ccc(Br)cc2Br)c1=O	17.4%	25.2%	1.4%	.	1.0%	-1.0%
O=C(NCc1ccco1)c1ccc(S(=O)(=O)N2CCCc3ccccc32)cc1	.	?	-8.1%	?	16.0%	-4.8%
SMILES	Pf growth 96h	Pf growth 48h	AMA1 RON2 block	NS1 function inh	HCV inhibitor	SARS PLpro yeast
COc1ccc(OC)c(S(=O)(=O)N2CCN(c3ncccn3)CC2)c1	12.0%	6.5%	3.4%	-7.4%	6.8%	1.4%
CC1CCN(S(=O)(=O)c2ccc(C(=O)NCc3ccco3)cc2)CC1	-0.3%	2.08µM*	-2.0%	-1.1%	0.2%	-1.1%
CCC(=O)Nc1ncnc2ncn(C(=O)CC)c12	.	.	.	2.8%	.	.
N#Cc1ccc(-c2csc(N3CCC(C(N)=O)CC3)n2)cc1	4.5%	-24.1%	.	.	.	.
Cc1cccn2c(=O)c3cc(C(=O)NCCN4CCOCC4)c(=N)n(CCc4ccccc4)c3nc12	-8.3%	0.465µM*	20.3%	10.5%	?	-1.3%
COc1cccc(Nc2nc(-c3sc(NC(=O)CC(C)C)nc3C)cs2)c1	13.1µM*	?	61.2%	1.6%	-3.2%	-1.4%
CC(Nc1ccc2c(c1)OCCO2)C(=O)N1c2ccccc2CC1C (centres undefined)	-18.1%	39.6%	-14.6%	.	-9.3%	2.5%
O=C(NCC1CCCO1)C(c1ccc(F)cc1)N(CCCN1CCOCC1)C(=O)c1ccc(-c2ccccc2)[nH]1 (centres undefined)	8.8%	13.1µM*	-13.6%	.	3.8%	-2.4%
CCCCc1ccc(NC(=O)CSc2nc(=O)n(CCN(CC)CC)c3c2CCCC3)cc1	2.08µM*	11.7µM*	-9.8%	.	?	-4.4%
CCOc1cc(C)c(S(=O)(=O)Nc2ccc3cn[nH]c3c2)cc1C	?	?	-2.8%	26.7%	10µM*	-6.2%
COCCNC(=O)c1ccccc1NC(=O)CSc1ccc(C)cc1	-80.6%	-10.8%	6.9%	-2.0%	1.0%	-2.0%
COc1ccccc1N1CCN(C(=O)/C=C/c2c(Cl)nc3ccccn23)CC1	39.2%	?	12.9%	.	11.2µM*	-4.4%
CN1CCN(C(=O)C23CC4CC(C2)CC(c2ccccc2)(C4)C3)CC1	?	?	-8.9%	-1.7%	10µM*	-1.9%
COc1cc(NCCCCCCCN)c2ncccc2c1	3.7µM*	2.62µM*	-2.4%	15.1%	-1.2%	8.3%
CSc1ncccc1C(=O)N1CCCC(N2CCN(c3ccccc3C)CC2)C1 (centres undefined)	.	.	13.4%	.	.	.
COc1ccc(CNC(=O)CN2C(=O)CSc3ccc(S(=O)(=O)N4CCOCC4)cc32)c(OC)c1	-23.3%	-6.2%	3.8%	-8.2%	0.6%	11.9%
Cn1c(=O)[nH]c(=O)c2c1nc(N1CCCCCC1)n2CCSc1nc2ccccc2o1	34.2%	31.0%	7.7%	-16.7%	13.5%	-0.9%
Cc1cc(C)c(C(=O)c2ccc(C(=O)N(C(C)C)C(C)C)cc2)c(C)c1	?	.	-2.3%	-46.4%	?	-8.9%
COc1ccccc1NC(=O)NCc1ccccc1F	1.4%	52.3%	-3.7%	-1.0%	-13.5%	-1.3%
COc1ccc(Br)cc1CN1CCCC(C(=O)N2CCCCCC2)C1 (centres undefined)	?	?	-2.3%	-5.0%	3.16µM*	?
